Laboratory results reported in PubChem BioAssay (Tox21).
Results filed as inconclusive are left out. The source made the active and inactive calls. Unless noted, calls follow the shape of the dose curve; as a rule, active = well fitted curve in the direction sought with a large enough effect in the repeat runs; inconclusive = weak or mixed curves; inactive = no such curve, though single readings can be large; an effect the other way counts as inactive or inconclusive.

Assays:
[1] = qHTS assay to identify aromatase inhibitors - cell viability counter screen (AID 743084);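 also: cells stimulated with testosterone during compound exposure; nearly all actives have a fitted effect of over 55% in size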
[2] = molecular target: Aryl hydrocarbon receptor (Homo sapiens) (UniProt P35869); experiment: qHTS assay to identify small molecule that activate the aryl hydrocarbon receptor (AhR) signaling pathway (AID 743085);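 also: HG2L7.5c1 human HepG2 liver cells with stably integrated DRE-driven firefly reporter; series mostly up to about 70 µM; nearly all actives have a fitted effect of over 15% in size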
Procedure, shortened: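 Luminescence (ONE-Glo) from a dioxin-responsive-element luciferase reporter in HG2L7.5c1 HepG2 cells after 24 hr compound exposure at 37C; viability measured by CellTiter-Fluor fluorescence beforehand.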

[3] = qHTS assay to identify small molecule that activate the aryl hydrocarbon receptor (AhR) signaling pathway - cell viability counter screen (AID 743086);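 also: HepG2 liver cells carrying the AhR DRE luciferase reporter; series mostly up to about 70 µM; nearly all actives have a fitted effect of over 45% in size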
Procedure, shortened: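 Cytotoxicity counter screen: CellTiter-Fluor signal (30 min, 37 C) in 4000 HepG2 cells/well carrying the DRE-luciferase reporter, following 24 h compound exposure at 37 C.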

[4] = molecular target: Peroxisome proliferator-activated receptor gamma (Homo sapiens) (UniProt P37231); experiment: qHTS assay to identify small molecule agonists of the peroxisome proliferator-activated receptor gamma (PPARg) signaling pathway (AID 743094; active = well fitted activation curve with a large enough effect in the signal ratio in the repeat runs, not every such curve was filed as active; the % refers to the signal ratio)
Procedure, shortened: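 Cell-based bla reporter, HEK293H background, PPARg-driven UAS. Pre-incubation 5 h, 37C, 5% CO2. Compound 17 h, 37C. Substrate 1 h RT; fluorescence.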

[5] = qHTS assay to identify small molecule antagonists of the peroxisome proliferator-activated receptor gamma (PPARg) signaling pathway - cell viability counter screen (AID 743194); conditions: Potency: co-treated with 50 nM rosiglitazone; also: nearly all actives have a fitted effect of over 55% in size
Procedure, shortened: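 Viability was measured as CellTiter-Glo luminescence in GeneBLAzer PPARg UAS-bla HEK293H cells. These cells had been exposed 17 h at 37 C to compounds together with rosiglitazone at 50 nM final, with the beta-lactamase readout taken in the same wells.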

[6] = qHTS assay for small molecule agonists of the antioxidant response element (ARE) signaling pathway (AID 743202; active = well fitted activation curve with a large enough effect in the signal ratio in the repeat runs, not every such curve was filed as active; the % refers to the signal ratio)
Procedure, shortened: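 After 16 hours of compound treatment at 37 C, HepG2 cells with a stably integrated ARE-driven beta-lactamase reporter were loaded 2 hours at room temperature with LiveBLAzer B/G FRET substrate and fluorescence intensity measured.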

[7] = qHTS assay for small molecule agonists of the antioxidant response element (ARE) signaling pathway - cell viability counter screen (AID 743203; calls by dose curve; also: nearly all actives have a fitted effect of over 55% in size)
Procedure, shortened: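 Measured in the same wells as the beta-lactamase ARE reporter, this read-out is CellTiter-Glo luminescence from HepG2 ARE-bla cells given compounds for 16 hrs.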

[8] = qHTS assay for small molecule activators of the heat shock response signaling pathway - cell viability counter screen (AID 743209); also: nearly all actives have a fitted effect of over 50% in size
Procedure, shortened: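 Same-well multiplex: after 2.5 h room-temperature incubation with LiveBLAzer B/G substrate and fluorescence reading, CellTiter-Glo reagent was added to HSE-bla HeLa cells that had received compound for 5 h at 37 C; luminescence read after 30 min.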

[9] = qHTS assay to identify small molecule agonists of the peroxisome proliferator-activated receptor delta (PPARd) signaling pathway - cell viability counter screen (AID 743211); also: nearly all actives have a fitted effect of over 55% in size
Procedure, shortened: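 Viability was measured as CellTiter-Glo luminescence (30 min, room temperature) in the same wells as the beta-lactamase readout. GeneBLAzer PPARd UAS-bla HEK293H cells received compound after 5 h plating and were incubated 17 h at 37 C.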

[10] = qHTS assay to identify small molecule agonists of the farnesoid-X-receptor (FXR) signaling pathway - cell viability counter screen (AID 743218); also: nearly all actives have a fitted effect of over 45% in size
Procedure, shortened: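 Readout: CellTiter-Glo luminescence, 30 min RT, multiplexed after the FXR-bla FRET reading. HEK 293T FXR-UAS-bla cells received compound 5 h post-plating and were incubated 16 h at 37 C.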

[11] = qHTS assay to identify small molecule antagonists of the farnesoid-X-receptor (FXR) signaling pathway - cell viability counter screen (AID 743221; active = well fitted cell-killing curve with a large enough effect in the repeat runs, not every such curve was filed as active; also: nearly all actives have a fitted effect of over 50% in size)
Procedure, shortened: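 Cytotoxicity counter screen run in the FXR-bla reporter wells: HEK 293T cells exposed to compound with 50 uM (final) chenodeoxycholic acid for 16 h, 37 C, then viability measured by CellTiter-Glo luminescence after 30 min, room temperature.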

[12] = qHTS assay for small molecule activators of the heat shock response signaling pathway (AID 743210; active = well fitted activation curve with a large enough effect in the signal ratio in the repeat runs, with a control signal flat, not every such curve was filed as active; the % refers to the signal ratio; also: series mostly up to about 63 µM)
Procedure, shortened: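 Compound exposure lasted 5 h at 37 C in HeLa cells carrying a heat-shock-element-driven beta-lactamase reporter. Read-out: fluorescence intensity after 2.5 h room-temperature loading with LiveBLAzer B/G FRET substrate.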

[13] = molecular target: Peroxisome proliferator-activated receptor delta (Homo sapiens) (UniProt Q03181); experiment: qHTS assay to identify small molecule agonists of the peroxisome proliferator-activated receptor delta (PPARd) signaling pathway (AID 743212; calls by dose curve)
Procedure, shortened: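 Beta-lactamase reporter readout: a ratiometric FRET signal from the LiveBLAzer substrate after 2 h at room temperature. Compound exposure at 37 °C in PPARδ-bla HEK293H cells driven by an upstream activator sequence.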

[14] = molecular target: Peroxisome proliferator-activated receptor delta (Homo sapiens) (UniProt Q03181); experiment: qHTS assay to identify small molecule antagonists of the peroxisome proliferator-activated receptor delta (PPARd) signaling pathway (AID 743215; active = well fitted inhibition curve with a large enough effect in the signal ratio in the repeat runs, not every such curve was filed as active; the % refers to the signal ratio;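 also: cells stimulated with agonist L165041 at 300 nM final during compound exposure; series mostly up to about 62 µM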)
Procedure, shortened: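 Fluorescence from cleaved LiveBLAzer B/G FRET substrate (2 h, room temperature) reports PPARd-driven beta-lactamase in HEK293H UAS-bla cells. Cells had been treated 17 h at 37 C with compound plus 300 nM final L165041.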

[15] = molecular target: Bile acid receptor (Homo sapiens) (UniProt Q96RI1); experiment: qHTS assay to identify small molecule antagonists of the farnesoid-X-receptor (FXR) signaling pathway (AID 743217; active = well fitted inhibition curve with a large enough effect in the signal ratio in the repeat runs, not every such curve was filed as active; the % refers to the signal ratio)
Procedure, shortened: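 FRET fluorescence after 2 h room-temperature LiveBLAzer loading gives the readout. Prior step: FXR-bla HEK 293T cells, seeded and incubated 5 h, received test compounds plus 50 uM final CDCA for 16 h at 37 °C.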

[16] = molecular target: Bile acid receptor (Homo sapiens) (UniProt Q96RI1); experiment: qHTS assay to identify small molecule agonists of the farnesoid-X-receptor (FXR) signaling pathway (AID 743220; active = well fitted activation curve with a large enough effect in the signal ratio in the repeat runs, not every such curve was filed as active; the % refers to the signal ratio)
Procedure, shortened: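 FXR-UAS-bla HEK 293T cells carrying a UAS-driven beta-lactamase reporter were plated for 5 h at 37C/5% CO2, then exposed to DMSO-dissolved Tox21 10K compounds for 16 h at 37C. A LiveBLAzer B/G FRET substrate was loaded for 2 h at room temperature before fluorescence reading.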

[17] = molecular target: Vitamin D3 receptor (Homo sapiens) (UniProt P11473); experiment: qHTS assay to identify small molecule agonists of the vitamin D receptor (VDR) signaling pathway (AID 743222; calls by dose curve)
Procedure, shortened: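 Following 4 h attachment at 37C, VDR-bla cells (2,000 per well) received DMSO-dissolved compounds or controls. After 16 h incubation, LiveBLAzer B/G FRET substrate was added and fluorescence read 2 h later at room temperature.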

[18] = molecular target: Vitamin D3 receptor (Homo sapiens) (UniProt P11473); experiment: qHTS assay to identify small molecule antagonists of the vitamin D receptor (VDR) signaling pathway (AID 743223; active = well fitted inhibition curve with a large enough effect in the signal ratio in the repeat runs, not every such curve was filed as active; the % refers to the signal ratio)
Procedure, shortened: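 Antagonist mode: compound added to VDR-bla cells alongside agonist 1alpha,25-dihydroxyvitamin D3 (3 nM final), incubation 16 h at 37C. Read-out is LiveBLAzer FRET fluorescence, 2 h at room temperature.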

[19] = qHTS assay to identify small molecule antagonists of the peroxisome proliferator-activated receptor delta (PPARd) signaling pathway - cell viability counter screen (AID 743213); also: nearly all actives have a fitted effect of over 50% in size
Procedure, shortened: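 Same-well viability: cells pre-incubated 5 h, dosed with compound plus 300 nM L165041, kept 17 h at 37 C, FRET substrate 2 h RT, then CellTiter-Glo 30 min RT and luminescence.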

[20] = molecular target: Peroxisome proliferator-activated receptor gamma (Homo sapiens) (UniProt P37231); experiment: qHTS assay to identify small molecule antagonists of the peroxisome proliferator-activated receptor gamma (PPARg) signaling pathway (AID 743191; calls by dose curve; also: series mostly up to about 63 µM; nearly all actives have a fitted effect of over 30% in size)
Procedure, shortened: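 Beta-lactamase reporter under UAS control in HEK293H PPARg-bla cells; compound treatment 17 h at 37C. Read-out: fluorescence intensity after 1 h room-temperature incubation with LiveBLAzer B/G FRET substrate.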

Measured: Potency

Chain of Peroxisome proliferator-activated receptor gamma (Homo sapiens) (P37231 whole entry, looked up): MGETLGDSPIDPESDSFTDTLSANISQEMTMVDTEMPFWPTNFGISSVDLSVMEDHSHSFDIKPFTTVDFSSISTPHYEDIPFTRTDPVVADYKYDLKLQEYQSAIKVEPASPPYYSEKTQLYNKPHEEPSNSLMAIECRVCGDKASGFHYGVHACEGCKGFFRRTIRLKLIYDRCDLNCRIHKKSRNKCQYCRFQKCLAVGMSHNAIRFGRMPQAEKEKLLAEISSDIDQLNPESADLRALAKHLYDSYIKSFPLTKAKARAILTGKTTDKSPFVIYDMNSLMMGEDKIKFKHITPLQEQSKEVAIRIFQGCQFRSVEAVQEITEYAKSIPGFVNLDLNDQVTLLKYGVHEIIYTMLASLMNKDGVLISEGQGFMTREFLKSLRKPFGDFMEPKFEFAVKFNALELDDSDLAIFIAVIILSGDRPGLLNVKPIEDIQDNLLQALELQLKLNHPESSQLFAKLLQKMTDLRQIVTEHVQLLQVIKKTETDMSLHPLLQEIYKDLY
Chain of Vitamin D3 receptor (Homo sapiens) (P11473 whole entry, looked up): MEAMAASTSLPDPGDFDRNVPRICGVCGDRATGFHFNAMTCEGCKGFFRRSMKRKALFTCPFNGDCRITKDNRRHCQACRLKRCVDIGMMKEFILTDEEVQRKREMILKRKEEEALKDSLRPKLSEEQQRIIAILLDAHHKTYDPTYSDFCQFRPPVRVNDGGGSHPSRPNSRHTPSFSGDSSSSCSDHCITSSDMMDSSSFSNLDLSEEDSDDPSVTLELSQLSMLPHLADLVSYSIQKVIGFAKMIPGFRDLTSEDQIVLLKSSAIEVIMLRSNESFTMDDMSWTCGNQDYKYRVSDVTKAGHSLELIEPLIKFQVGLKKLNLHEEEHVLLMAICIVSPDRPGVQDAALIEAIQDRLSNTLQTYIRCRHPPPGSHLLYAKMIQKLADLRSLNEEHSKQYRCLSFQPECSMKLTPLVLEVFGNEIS
Chain of Bile acid receptor (Homo sapiens) (Q96RI1 whole entry, looked up): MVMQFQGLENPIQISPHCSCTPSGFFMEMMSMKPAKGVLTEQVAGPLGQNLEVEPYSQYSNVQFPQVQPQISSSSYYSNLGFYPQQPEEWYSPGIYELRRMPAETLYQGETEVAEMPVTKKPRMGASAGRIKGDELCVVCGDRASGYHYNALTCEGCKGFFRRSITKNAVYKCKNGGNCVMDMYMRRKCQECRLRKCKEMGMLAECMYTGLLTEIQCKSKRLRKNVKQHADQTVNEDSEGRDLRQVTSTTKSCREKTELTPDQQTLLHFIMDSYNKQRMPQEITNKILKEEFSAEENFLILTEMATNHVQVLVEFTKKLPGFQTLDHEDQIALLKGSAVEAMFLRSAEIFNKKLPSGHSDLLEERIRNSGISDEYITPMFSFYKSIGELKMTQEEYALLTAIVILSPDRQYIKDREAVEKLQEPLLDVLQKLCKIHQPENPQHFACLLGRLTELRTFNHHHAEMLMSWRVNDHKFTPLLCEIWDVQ
Chain of Aryl hydrocarbon receptor (Homo sapiens) (P35869 whole entry, looked up): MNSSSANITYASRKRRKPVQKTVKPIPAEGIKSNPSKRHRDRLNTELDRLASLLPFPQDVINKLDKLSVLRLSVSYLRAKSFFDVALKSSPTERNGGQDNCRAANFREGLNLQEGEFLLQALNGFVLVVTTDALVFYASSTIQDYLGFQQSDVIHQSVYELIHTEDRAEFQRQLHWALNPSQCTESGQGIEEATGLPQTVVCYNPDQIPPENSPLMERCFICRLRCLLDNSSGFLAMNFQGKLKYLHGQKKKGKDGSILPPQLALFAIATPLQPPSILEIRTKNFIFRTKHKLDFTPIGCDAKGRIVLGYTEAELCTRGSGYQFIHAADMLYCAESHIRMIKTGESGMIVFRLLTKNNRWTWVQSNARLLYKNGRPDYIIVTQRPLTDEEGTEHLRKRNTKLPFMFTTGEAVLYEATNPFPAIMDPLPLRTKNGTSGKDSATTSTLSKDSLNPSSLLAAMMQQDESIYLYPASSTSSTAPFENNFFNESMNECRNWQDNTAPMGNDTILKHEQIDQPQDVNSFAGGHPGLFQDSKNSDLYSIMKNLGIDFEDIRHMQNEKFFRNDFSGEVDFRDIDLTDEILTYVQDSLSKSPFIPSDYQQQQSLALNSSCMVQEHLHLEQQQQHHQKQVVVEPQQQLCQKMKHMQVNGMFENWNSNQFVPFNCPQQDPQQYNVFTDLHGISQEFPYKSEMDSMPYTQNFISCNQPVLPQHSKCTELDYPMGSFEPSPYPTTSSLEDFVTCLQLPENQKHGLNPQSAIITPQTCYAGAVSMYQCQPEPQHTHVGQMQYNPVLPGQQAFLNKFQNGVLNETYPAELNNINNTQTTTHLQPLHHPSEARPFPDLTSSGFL
Chain of Peroxisome proliferator-activated receptor delta (Homo sapiens) (Q03181 whole entry, looked up): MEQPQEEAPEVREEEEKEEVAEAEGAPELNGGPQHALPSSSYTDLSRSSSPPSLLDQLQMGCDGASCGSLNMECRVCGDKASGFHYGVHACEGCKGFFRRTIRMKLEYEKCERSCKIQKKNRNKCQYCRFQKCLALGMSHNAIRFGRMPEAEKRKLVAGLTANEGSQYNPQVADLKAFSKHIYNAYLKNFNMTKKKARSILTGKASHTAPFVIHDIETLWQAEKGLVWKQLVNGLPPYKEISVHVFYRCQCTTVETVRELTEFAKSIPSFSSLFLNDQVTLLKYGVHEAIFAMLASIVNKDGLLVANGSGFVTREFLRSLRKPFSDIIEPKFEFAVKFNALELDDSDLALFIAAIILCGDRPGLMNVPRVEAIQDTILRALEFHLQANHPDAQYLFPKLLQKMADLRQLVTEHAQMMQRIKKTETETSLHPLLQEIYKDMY

O=C(Cl)OCc1ccccc1
inactive: [1] | [2] | [3] | [4] | [5] | [6] | [7] | [8] | [9] | [10] | [11]

CCOC(=O)NC(C)(C)Cc1ccc(Cl)cc1
not listed: [19] | [20]
inactive: all other assays above

CCCCCCC1CCOC1=O (centres undefined)
not listed: [13] | [14] | [15] | [16] | [17] | [18] | [19] | [20]
inactive: all other assays above

OP(O)c1ccccc1
not listed: [9] | [17] | [20]
inactive: all other assays above

O=C(O)C(F)(F)C(F)(F)C(F)(F)C(F)(F)C(F)(F)C(F)(F)F
not listed: [5] | [6] | [13] | [20]
inactive: all other assays above

ClC(Cl)(Cl)Cl
not listed: [3] | [12] | [14] | [17] | [19]
inactive: all other assays above

C#CC(C)(C)O
not listed: [4] | [9] | [20]
inactive: all other assays above

N[C@@H](Cc1ccc(Oc2cc(I)c(O)c(I)c2)c(I)c1)C(=O)O
not listed: [4] | [17] | [18] | [20]
inactive: all other assays above

NNC(N)=O
not listed: [3] | [18] | [19]
inactive: all other assays above
